# Only some compounds are listed: those with a hit (about 7.4% of all), similar ones and a draw of the others.
# Rab9 promoter act – activators of Rab9 promoter; AID 485297; Huh7 Rab9 promoter-luciferase reporter, luminescence, 24 h; 320,000 compounds, 2.8% hits; Potency, µM (titrated, usually from 9.22 µM), usual class: activators; also: nearly all actives have a fitted effect of over 60% in size
#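 Luminescence from Amplite-detected luciferase (10 minutes, ambient) reports Rab9 promoter activation. Before that, stable Rab9-luciferase Huh7 cells (1500/well, reduced-serum OP-MEM I plus 10% FBS) were exposed to compound for 24 hours at 37C.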
# FLuc counter – firefly luciferase modulation, counter-screen for miR-21 project; P08659; Potency, µM (doses to about 57.5 µM), actives largely listed as inhibitors; purified FLuc, Km substrates, luminescence inhibition; 360,000 compounds, 6.9% hits; also: nearly all actives have a fitted effect of over 55% in size
# Target sequence (P08659 whole entry, looked up): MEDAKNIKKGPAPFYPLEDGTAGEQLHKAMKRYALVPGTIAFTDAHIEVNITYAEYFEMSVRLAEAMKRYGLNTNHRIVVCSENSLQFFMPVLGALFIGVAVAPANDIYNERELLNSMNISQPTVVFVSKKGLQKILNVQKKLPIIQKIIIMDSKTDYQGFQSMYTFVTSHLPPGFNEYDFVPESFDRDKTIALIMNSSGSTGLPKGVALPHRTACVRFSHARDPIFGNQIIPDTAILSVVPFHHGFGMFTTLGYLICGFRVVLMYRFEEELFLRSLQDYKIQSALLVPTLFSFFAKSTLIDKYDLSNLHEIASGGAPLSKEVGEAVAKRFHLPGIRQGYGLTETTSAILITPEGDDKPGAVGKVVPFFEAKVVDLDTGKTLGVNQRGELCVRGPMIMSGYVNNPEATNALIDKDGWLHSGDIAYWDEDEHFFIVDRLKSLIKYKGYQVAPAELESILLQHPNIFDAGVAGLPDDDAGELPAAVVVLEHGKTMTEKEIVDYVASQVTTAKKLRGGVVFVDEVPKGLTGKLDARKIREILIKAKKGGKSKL
#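 Purified P. pyralis luciferase, 10 nM final, with Km-level 10 uM D-luciferin and 10 uM ATP in 50 mM Tris acetate pH 7.5, 10 mM Mg acetate, 0.01% Tween-20, 0.05% BSA; 6-point qHTS titration about 60 µM downward; luminescence read.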
# ELG1 genotoxic – induces genotoxicity in HEK293T cells with luciferase-tagged ELG1 | HEK293T ELG1-luciferase reporter, luminescence, 16 h | 330,000 compounds, 1.3% hits | Potency, µM (highest dose often 46 µM), actives largely listed as activators; also: nearly all actives have a fitted effect of over 60% in size
#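 Genotoxic stress is detected as increased luminescence from luciferase-tagged ELG1 in HEK293T cells, measured with ONE-Glo after a 16 hr treatment at 37 °C.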
# NPC1 promoter act – activators of NPC1 promoter | Huh7 NPC1 promoter luciferase reporter, 24 h | Potency, µM (doses to about 9.22 µM), actives largely listed as activators | 320,000 compounds, 2.4% hits | AID 485313; also: nearly all actives have a fitted effect of over 60% in size
#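 Readout is luciferase luminescence, reflecting NPC1 promoter activation in stably transfected Huh7 cells after 24 h compound exposure at 37 °C in reduced-serum medium with 10% FBS.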
# SMN2 splice enh – SMN2 splice variant enhancement. 210,000 compounds, 2.8% hits. HEK293 SMN2-luciferase splicing reporter, luminescence, 30-36 h. AID 1458. Potency, µM (doses to about 46.1 µM), most hits filed as activators; also: nearly all actives have a fitted effect of over 55% in size
#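 HEK293 cells carry an SMN2 […]–luciferase reporter in which exon 7 inclusion puts luciferase in frame. Cells were plated 10-12 h before compound addition, then incubated 30-36 h at 37C. ONE-Glo luminescence was read; sodium butyrate at 4.5 mM final served as control.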
# A number is an active result; - = inactive; ? = inconclusive; . = no result given; [ ] = dose if it differs, or a comment. Calls follow the shape of the dose curve; as a rule, active = well fitted curve in the direction sought with a large enough effect; inconclusive = small, poorly fitted or top-dose-only effect, or another doubt; inactive = no such curve, though single readings can be large; an effect the other way counts as inactive or inconclusive.
SMILES,Rab9 promoter act,FLuc counter,ELG1 genotoxic,NPC1 promoter act,SMN2 splice enh
COc1ccc(NC(=O)C(CC(C)C)NC(=O)C2CCCCC2)cc1 (stereo unspecified),.,-,.,.,-
O=C(CCSc1ccccc1)NC1CCCCCC1,-,11µM,-,-,-
CN1CCN(C(CNC(=O)C(=O)Nc2ccccc2C#N)c2ccc3c(c2)OCO3)CC1 (stereo unspecified),.,-,.,.,.
CN(C)c1ncc2nc(-c3cccs3)c(=O)n(C3CC3)c2n1,.,.,.,.,-
Cc1ccc(-n2nc(C)c3c(C(F)(F)F)cc(-c4cccnc4)nc32)cc1C,.,-,.,.,-
COCCn1c(=O)c(-c2cn(C)c3ccccc23)nc2cnc(Oc3ccc(OC)cc3)nc21,.,.,.,.,-
COc1ccccc1NC(=O)c1cc2ccc3cccnc3c2[nH]1,.,2.7µM,.,.,.
CC(=O)Nc1ccc2nc(-c3cc(C)ccc3C)[nH]c2c1,.,?,.,.,-
O=C(Nc1cccc(C(F)(F)F)c1)c1cc(-c2ccc(F)cc2)on1,-,?,?,-,-
COC(=O)CC1c2ccccc2C(Cc2ccc(OC)cc2)C(C)N1C(=O)OC (stereo unspecified),.,.,.,.,-[9.22 µM]
COc1ccc(N(C)S(=O)(=O)c2ccc3c(c2)n(C)c(=O)c(=O)n3C)cc1,.,-,.,.,-
COc1cc(Cl)c(C)cc1NC(=O)c1cc2ccc3cccnc3c2[nH]1,.,-,.,.,.
CC(/C=C/c1ccc(OCc2ccccc2)cc1)=N\O,2.8µM,2.4µM,15µM,2.8µM,11µM
O=C(N/N=C/c1cc(Cl)cc([N+](=O)[O-])c1O)c1ccc2c(c1)OCO2,-,11µM,-,-,.
CC(=O)c1ccc(NC(=O)CN2C(=O)/C(=C/C=C/c3ccccc3)SC2=S)cc1,-,?,-,-,-
O=C(Nc1ccc(Cl)cc1Cl)c1ccc(-c2ccccc2)cc1,-,-,-,-,-
Cc1cc(Cl)ccc1OCC(=O)NNC(=O)c1ccco1,-,9.53µM,?,-,.
COc1ccc(C(=O)/C=C/c2ccc(OC)cc2OC)c(O)c1,?,3µM,?,?,.
Cc1ccc(NC(=O)COC(=O)c2ccccc2Nc2ccccc2)cc1,-,-,-,-,-
Nc1ccn([C@H]2O[C@@H](COP(=O)(O)O)[C@@H](O)[C@H]2O)c(=O)n1,.,.,.,.,-[9.22 µM]
COc1ccccc1-c1nn2c(-c3ccccc3Cl)nnc2s1,-,-,-,-,-
CNC(=O)/C(C#N)=C/c1cccc(Oc2ccccc2)c1,-,8.5µM,?,-,.
Cc1ccc(-c2csc(SCC(=O)c3c(N)n(C4CC4)c(=O)[nH]c3=O)n2)cc1,-,-,-,-,.
Cc1c(Nc2ncccc2C(=O)O)cccc1C(F)(F)F,-,19µM,?,-,-
Cc1c(CC(=O)N2CCCCC2)c(=O)oc2cc(O)ccc12,.,-,.,.,-
SMILES,Rab9 promoter act,FLuc counter,ELG1 genotoxic,NPC1 promoter act,SMN2 splice enh
CCOc1cc(/C=C2\C(=O)N(CCC#N)N=C2C)ccc1OCC(N)=O,-,-,-,-,-
Cc1ccc(C(=O)CSc2nnc(COc3cccc(C)c3)o2)cc1,-,-,-,-,?
COC(=O)c1ccc2c(CCO)c[nH]c2c1,-,24µM,?,?,.
CC(=O)c1cnc2cc(-c3ccc(C)cc3)nn2c1C,3.5µM,3.4µM,7.3µM,?,11µM
COC(=O)N[C@@H](c1cccc(C)c1)C(C(C)=O)C(=O)OC (stereo partly specified),.,.,.,.,-
COc1ccc(NC(=O)c2ccccc2-c2ccccc2C(=O)O)cc1,-,-,-,-,.
Nc1nc2ccc(C(=O)Nc3ccccc3)cc2s1,3.16µM,19µM,?,3.55µM,.
Nc1c(C(=O)Nc2ccc(Cl)cc2)oc2ccccc12,2.5µM,2.7µM,2.3µM,1.4µM,-
O=C(Nc1ccc(C(=O)N2CCN(c3ccccc3F)CC2)cc1)c1nsc2ccccc12,.,5.4µM,.,.,.
COc1ccc(O)c(/C=N/NC(=S)Nc2cccc(S(=O)(=O)N(C)C)c2)c1,-,11µM,-,-,-
Cc1cc(C)nc(NC(=S)Nc2cccc(F)c2)c1,-,?,-,-,.
CCCCNC(=S)Nc1ccc(SC(F)F)cc1,-,16.9µM,-,-,-
CCCCNc1nc(C)nc2c1nc(-c1ccccc1)n2CC1CCN(C)CC1,.,.,.,.,-
Cc1ccc(-n2c3c(cc(C(=O)Nc4ccccc4C(N)=O)c2=O)C(=O)CC(C)(C)C3)cc1,.,-,.,.,-
COc1c(CO)cc(CO)cc(CO)c1=O,.,.,.,.,-
Cc1csc(N/N=C/c2c(F)cccc2Cl)n1,-,13µM,?,-,.
CCc1ccc(-n2nc(C)c3c(C)cc(=O)n(CC(=O)Nc4ccc(OC)c(OC)c4)c32)cc1,.,-,.,.,.
COc1ccc(CCC(=O)Nc2ccc(Br)cn2)cc1,-,-,-,-,-
Cc1ccc(-c2cnn(-c3cccc([N+](=O)[O-])c3)c2N)cc1,3.2µM,12µM,?,2.2µM,-

# Source: PubChem
